# About 5,200 (1.7%) of roughly 300,000 compounds were called active. The sample holds actives, similar compounds and a random draw of the others, so the mix is not that of the screen. Values without a mark were called inactive.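 How the source made its calls: active means mean replicate activation of at least 50% with a set share of replicates each reaching 50%; inconclusive means only one of those two conditions met; inactive means mean below 50% and too few replicates reaching it.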
# Assay: HSF-1 activators, primary screen, NIH3T3-HGL cells, MG132 stress, luminescence, single point (AID 504408);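 further: 0% = median of the neutral control wells and 100% = twice that signal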
# Conditions: NIH3T3-HGL HSF-1 luciferase reporter, MG132, 8 h; at 9 µM; hits give high values; 100% = twice DMSO control signal
row,Structure (SMILES),activation
1,COc1ccc(C2CC(c3cccs3)=NN2c2ccc(F)cc2)cc1OC (stereo unspecified),22.9%
2,COc1ccccc1N1N=C(c2cccs2)CC1c1ccccc1 (stereo unspecified),9.62%
3,CC1Cc2ccccc2N1C(=O)CSc1nc2ccccc2o1 (stereo unspecified),67.8% (active)
4,Cc1cc(=O)oc2c(C)c(OCC(=O)NCCc3ccc(S(N)(=O)=O)cc3)ccc12,-4.95%
5,Cc1ccccc1NC(=O)COc1cccc2c1CCNC2=O,-1.52%
6,NC(=O)NC(=O)C(OC(=O)CCNS(=O)(=O)c1ccccc1)c1ccccc1 (stereo unspecified),18.2%
7,COc1ccc(-c2csc3nc(-c4ccccc4F)oc(=O)c23)cc1OC,164% (active)
8,CCCCCN1CC(O)=C(c2nc(-c3ccc(Cl)cc3)cs2)C1=N,-2.24%
9,Cc1ccccc1NC(=O)C(C)OC(=O)CCC(=O)N(CC(C)C)c1c(N)n(CC(C)C)c(=O)[nH]c1=O (stereo unspecified),-9.04%
10,COc1ccc(-c2cc(C(F)(F)F)nc(SCC(=O)Nc3ccc4c(c3)OCO4)n2)cc1OC,12.6%
11,CC(=NCc1ccco1)C1=C(O)c2ccccc2C1=O,106% (active)
12,COc1cc(C(=O)NCC(=O)NCCSc2ccc(Br)cc2)cc(OC)c1OC,7.39%
13,CCCc1cc(=O)[nH]c2nnc(SCC(=O)Nc3nnc(SCC)s3)n12,-4.43%
14,Cc1ccccc1Nc1nc(N)nc(CSc2nnc3ccccn23)n1,-3.03%
15,COc1ccc2oc(C(=O)NCc3ccco3)c(C)c2c1,6.69%
16,Cc1ccc2nc(NC(=O)CSc3nc(=O)n(CCCN(C)C)c4c3CCC4)sc2c1,2.36%
17,N#CCN(C(=O)COC(=O)C1CC2CCCC(C1)C2=O)c1ccccc1 (stereo unspecified),-11.4%
18,O=C(CSc1cccc2cccnc12)N/N=C/c1cccnc1,161% (active)
19,CCCn1c(C)cc(/C=C(\C#N)C(=O)OCC(=O)N(C)c2c(N)n(Cc3ccccc3)c(=O)[nH]c2=O)c1C,-4.32%
20,CN(CC(=O)Nc1cccc(F)c1)C(=O)C1CSC2(C)CCC(=O)N12 (stereo unspecified),1.13%
21,CC(C)Nc1nnc(SC(C)C(=O)N(C)C2CCCCC2)s1 (stereo unspecified),7.73%
22,O=C(Nc1ccccc1)c1ccc2c(c1)OCCCO2,12.7%
23,CCCCOc1ccc(CSC(=N)N)cc1[N+](=O)[O-],-29.6%
24,COc1cc(/C=N/NC(=O)c2cc(-c3ccccc3C)nc3ccccc23)cc(OC)c1O,18.6%
25,Cc1cc(NC(=O)C(C)SCC(=O)Nc2ccccc2N2CCCCC2)no1 (stereo unspecified),10.3%
26,O=C1N=C(N2CCCC2)S/C1=C\c1cccc(Br)c1,103% (active)

# — PubChem BioAssay AID504408 (Broad Institute, 2011)
